# High-throughput results as filed in PubChem BioAssay.
# An excerpt weighted towards active compounds, which were near 3% of everything screened.
# RE007 growth inh: less growth of the S. pombe RE007 Vpr strain | S. pombe RE007 Vpr strain, BacTiter-Glo ATP luminescence, 24 h | Potency, µM (doses to about 92.2 µM), for the others: at the highest dose activity change, negative = less growth, hits mostly inhibitors | 360,000 compounds, 0.21% hits; active = well fitted falling curve with a large enough effect; inconclusive = small, poorly fitted or top-dose-only effect; inactive = no such curve, though single readings can be large or run the other way; also: nearly all actives have a fitted effect of over 50% in size
#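 Fission yeast strain RE007, carrying one chromosomally integrated HIV-1 vpr copy, was seeded at OD 0.01 in PMG+AL medium with 23 nL pinned compound. After 24 h at 30 °C and 99% humidity, viability was read by BacTiter-Glo luminescence.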
# Sm TGR block: S. mansoni TGR enzyme inhibition; purified TGR, DTNB reduction, TNB absorbance 405 nm; Potency, µM (top dose mostly 114 µM), inactives show at the highest dose activity change, negative = inhibition, most hits filed as inhibitors; 360,000 compounds, 3% hits; AID 485364; also: nearly all actives have a fitted effect of over 60% in size
#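 First, TGR (20 nM dispensed) and NADPH were mixed with compound. Second, a 15 min room-temperature incubation followed. Third, further NADPH and then DTNB were added to start the reaction. Finally, TNB absorbance was monitored kinetically.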
# Tb PYK inh: T. brucei pyruvate kinase inhibition; TbPYK enzyme, Kinase-Glo Plus ATP luminescence, 45 min; Potency, µM (titrated, usually from 76.8 µM), inactives show at the top dose activity, negative = inhibition, actives largely listed as inhibitors; 410,000 compounds, 0.12% hits; Q57TT1; also: nearly all actives have a fitted effect of over 50% in size
#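 Luminescent Kinase-Glo Plus end-point after 45 min room-temperature reaction of T. brucei pyruvate kinase started with 130 uM ADP (final). Buffer TEA 50 mM pH 7.2 with KCl, MgCl2, BSA, Tween-20; titration-based qHTS with fitted concentration-effect curves.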
# LmPK inhibitor: blocks Leishmania mexicana pyruvate kinase activity; purified LmPK, Kinase-Glo ATP luminescence, 1 h; Potency, µM (highest dose often 57.5 µM), for the others: at the highest dose activity change, negative = inhibition, usual class: inhibitors; 290,000 compounds, 0.37% hits; AID 1721
# Target sequence (Q27686 whole entry, looked up): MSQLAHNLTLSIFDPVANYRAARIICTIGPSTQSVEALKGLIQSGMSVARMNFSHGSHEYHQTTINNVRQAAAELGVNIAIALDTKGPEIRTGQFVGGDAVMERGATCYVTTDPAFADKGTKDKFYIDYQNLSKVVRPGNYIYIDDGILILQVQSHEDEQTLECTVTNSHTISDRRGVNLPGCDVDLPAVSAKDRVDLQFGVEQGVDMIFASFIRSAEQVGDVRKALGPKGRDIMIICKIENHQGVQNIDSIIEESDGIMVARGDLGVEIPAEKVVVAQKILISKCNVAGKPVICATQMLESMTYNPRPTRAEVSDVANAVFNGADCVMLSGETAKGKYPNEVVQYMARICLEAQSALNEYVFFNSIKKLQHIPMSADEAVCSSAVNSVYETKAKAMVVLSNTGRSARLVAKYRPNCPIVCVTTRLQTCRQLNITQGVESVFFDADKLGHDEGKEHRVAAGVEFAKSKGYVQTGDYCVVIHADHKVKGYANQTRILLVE
#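 0.1 nM LmPK, 0.5 mM PEP, 0.1 mM ADP; 50 mM imidazole pH 7.2, 7 mM MgCl2, 50 mM KCl; 1 h RT. Kinase-Glo luminescence readout, normalized to no-enzyme (full inhibition) and uninhibited wells.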
# * = called active by the depositor; ? = inconclusive; / = not tested or not shown; [ ] = remark or other dose. Unless noted, calls follow the shape of the dose curve; as a rule, active = well fitted curve in the direction sought with a large enough effect; inconclusive = small, poorly fitted or top-dose-only effect, or another doubt; inactive = no such curve, though single readings can be large; an effect the other way counts as inactive or inconclusive. % is scaled to controls: 0 for no effect and ±100 for the full control effect; potency is read from the fitted curve at half-maximal effect.
SMILES,RE007 growth inh,Sm TGR block,Tb PYK inh,LmPK inhibitor
O=C(NCc1cccnc1)c1ccc(CS(=O)(=O)Cc2ccc(Cl)cc2)o1,9%,?,4%,4%
O=C(OC(C(=O)NCc1cccs1)c1ccc(F)cc1)c1ccco1 (stereo not given),24%,3%,3%,9%
O=C(COC(=O)c1cncc(Br)c1)NCc1ccc(F)cc1,-3%,-1%,0%,7%
O=C1c2ccccc2NC(c2ccc(-c3ccc(C(F)(F)F)cc3)o2)N1O (stereo not given),/,/,-3%,/
CCOc1ccc(-c2cn3c(n2)sc2cc(C(=O)NCCCN(CC)CC)ccc23)cc1,/,0%,2%,/
COc1ccc(CN2CCNC(=O)C2CC(=O)N(C)CC2CCOCC2)cc1OC (stereo not given),10%,?,1%,-1%
CN1C(=O)C(=Cc2ccc(N3CCCCCC3)o2)C(=O)N(C)C1=S,-14%,35µM*,?,-17%
Cc1ccc(-n2ncc3c(Nc4cccc(C(F)(F)F)c4)ncnc32)cc1C,/,21%,-6%,/
COc1cccc2nc3cc(C)c(C)cc3nc12,2.8µM*,-30%,?,13µM*
O=C(/C=C/c1ccco1)NC1=NCCS1,-1%,45µM*,-6%,-11%
O=C1COc2ccc(S(=O)(=O)N3CCCC3)cc2N1,-3%,-1%,0%,-2%
O=C(c1cccc(F)c1)N1CCC[C@@]2(CCN(C(c3ccccc3)c3ccccc3)C2)C1,/,/,-9%,/
COc1ccc(C[C@@H]2CN3C(=NC[C@@H]3C)N2C[C@H](C)NC(=O)c2ccc(C)c(Br)c2)cc1,-9%,22µM*,0%,1%
COc1cc(C(c2c(O)nc(SC)[nH]c2=O)c2c(O)nc(SC)[nH]c2=O)cc(OC)c1OC,38%,1.8µM*,-3%,18%
O=C1c2ccccc2NC(c2ccco2)N1O (stereo not given),-1%,50µM*,-4%,6%
Cc1ccn2c(=O)nc(SCC(=O)NCc3ccco3)nc2c1,-15%,35µM*,-2%,/
CCN(Cc1ccncc1)Cc1c(O)ccc2ccccc12,-4%,0.71µM*,3%,2%
COc1ccccc1/C=C/c1nc(S(=O)(=O)c2ccccc2)c(NCCN(C)C)o1,-8%,22µM*,1%,-2%
COC(=O)CS(=O)(=O)c1nc2ccccc2nc1N1CCCCC1,/,?,0%,/
COc1ccc(C[C@H]2CN3C(=NC[C@H]3C)N2CCNC(=O)c2ccc(C)c(Br)c2)cc1,-4%,1%,-3%,-8%
Cc1ccc([C@@H]2C3COCC=C3C(C#N)=C(N)C2(C#N)C#N)o1 (stereo not given in full),-4%,35µM*,?,1%
CCOC(=O)CC(NC(=O)N1CCC(CN2CCC(C)CC2)CC1)c1ccccc1 (stereo not given),/,3%,0%,/
Cc1ccc(CNC(=O)Cn2cc(S(=O)(=O)Cc3ccccc3F)c3ccccc32)cc1,/,-1%,0%[15.4 µM],/
CC1CCN(S(=O)(=O)c2ccc(NC(=O)Cc3ccc(S(=O)(=O)N4CCOCC4)s3)cc2)CC1,-7%,79µM*,-1%,/
CCCN1CCC(=O)N([C@H](CSc2ccc(C)cc2)CC(C)C)CC1,16%,40µM*,-4%,5%
SMILES,RE007 growth inh,Sm TGR block,Tb PYK inh,LmPK inhibitor
c1ccc2c3c([nH]c2c1)-c1[nH]ncc1CC3,-20%,-19%,-11%,4%
O=C1CN(C(=O)c2cccc(Br)c2)C(c2ccccc2)c2cc(Cl)ccc2N1 (stereo not given),/,14%,-2%,/
Nc1c(NC/C=C\COc2cc(CN3CCCCC3)ccn2)c(=O)c1=O,/,/,5%,/
COC(=O)CCCn1c(C)cc(C(=O)CCl)c1C,26%,7.9µM*,3%,1%
CCOc1cc(C(=O)NC(=S)Nc2cccnc2)cc(OCC)c1OCC,-3%,50µM*,7%,0%
COCC(C)Nc1ncnc2c1cnn2-c1ccc(C)c(C)c1 (stereo not given),/,5%,1%,/
Nc1cccc([N+](=O)[O-])c1,6%,-2%,3%,0%
O=C(OCC1CCCO1)c1ccc2c(c1)N(Cc1ccccc1F)C(=O)c1ccccc1S2(=O)=O (stereo not given),/,11%,3%,/
Cc1cc(C)nc(SCc2ccc(C(=O)N/N=C/c3ccco3)cc2)n1,10%,32µM*,-19%,4%
O=C(COC(=O)c1ccc(S(=O)(=O)NCc2ccco2)cc1)NCc1ccccc1,-7%,/,8%,/
O=C(c1ccccc1)C(CCC(CN1CCOCC1)C(=O)c1ccccc1)CN1CCOCC1 (stereo not given),5%,8.9µM*,-6%,-1%
CCOc1ccc(N2C(=O)CC(Sc3ncccn3)C2=O)cc1 (stereo not given),-19%,?,1%,3%
Cc1occc1-c1nnc(SCC(=O)c2ccc(Cl)cc2)n1C,-5%,40µM*,-8%,-2%
